# Only some compounds are listed: those with a hit (about 2.8% of all), similar ones and a draw of the others.
# Pol eta inh = blocks human DNA polymerase eta activity. Q9Y253. recombinant Pol eta, fluorescent DNA replication assay. Potency, µM (top dose mostly 114 µM), for the others: at the highest dose activity change, negative = inhibition, hits mostly inhibitors. 390,000 tested, 1.2% active; also: potency is read from the fitted curve at half-maximal effect; % is scaled to controls: 0 for no effect and ±100 for the full control effect
# Target sequence (Q9Y253 whole entry, looked up): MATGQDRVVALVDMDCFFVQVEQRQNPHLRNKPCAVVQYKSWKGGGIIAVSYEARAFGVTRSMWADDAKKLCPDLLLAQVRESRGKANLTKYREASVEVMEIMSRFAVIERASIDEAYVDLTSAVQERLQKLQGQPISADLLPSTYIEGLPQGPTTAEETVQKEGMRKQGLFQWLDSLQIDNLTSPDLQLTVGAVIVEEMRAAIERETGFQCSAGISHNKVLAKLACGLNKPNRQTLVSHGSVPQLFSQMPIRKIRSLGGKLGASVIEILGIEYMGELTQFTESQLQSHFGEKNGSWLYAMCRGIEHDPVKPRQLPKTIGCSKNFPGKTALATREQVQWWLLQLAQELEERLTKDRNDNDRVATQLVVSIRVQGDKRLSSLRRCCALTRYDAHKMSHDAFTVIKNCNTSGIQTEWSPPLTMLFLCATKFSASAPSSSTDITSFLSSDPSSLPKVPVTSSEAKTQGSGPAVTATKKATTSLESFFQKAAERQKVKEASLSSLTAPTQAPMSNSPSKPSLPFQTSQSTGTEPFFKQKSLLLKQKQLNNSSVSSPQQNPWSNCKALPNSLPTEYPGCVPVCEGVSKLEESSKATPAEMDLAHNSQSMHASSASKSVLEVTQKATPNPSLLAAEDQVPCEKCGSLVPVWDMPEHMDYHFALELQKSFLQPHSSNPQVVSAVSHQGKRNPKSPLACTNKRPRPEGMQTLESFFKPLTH
#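 Fluorescent replication assay: 50 nM final substrate added after a 15 min room-temperature compound preincubation with 10 nM enzyme. Signal taken at 0 min and again at 10 min.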
# FEN1 inhibitor = blocks human flap endonuclease 1; P39748; Recombinant FEN1 flap cleavage, fluorescence, 15 min; Potency, µM (highest dose often 114 µM), inactives show at the top dose activity change, negative = inhibition, usual class: inhibitors; 390,000 tested, 0.35% active; AID 588795; also: potency is read from the fitted curve at half-maximal effect; % is scaled to controls: 0 for no effect and ±100 for the full control effect; nearly all actives have a fitted effect of over 65% in size
#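 Steps: FEN1 (10 nM) dispensed; compound added by pin tool; 15 min at room temperature; substrate added to 50 nM final; reads at 0 min and 15 min; data normalized and fitted (four-parameter Hill).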
# POLI inh = DNA polymerase iota (human) inhibition | Q9UNA4 | Pol iota fluorescent replication assay, 10 min | Potency, µM (top dose mostly 115 µM), for the others: at the highest dose activity, negative = inhibition, most hits filed as inhibitors | 390,000 tested, 1% active | AID 588590; also: potency is read from the fitted curve at half-maximal effect
#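 Fluorescent replication assay read twice, at 0 min and 10 min after adding 50 nM (final) substrate. Enzyme (10 nM) and compounds were first incubated 15 min at room temperature; enzyme-free buffer wells were negative controls.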
# PI5P4Ka inh = blocks human PI5P4K alpha kinase activity; P48426; PI5P4Kalpha enzyme, ADP-Glo luminescence, 60 min; hits give low values; max response, %; 330,000 tested, 1.2% active; active = max response of -50% or lower; inconclusive = between -30% and -50%; inactive = -30% or higher; also: value at the top dose of about 77 µM; % is scaled to controls: 0 for no effect and ±100 for the full control effect
#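 Human PI5P4Kalpha with substrate in 0.038 M HEPES pH 7.4, 0.28 mM EGTA, 0.1% CHAPS, 5% DMSO; reaction started with 5 microM ATP (final), 60 min at room temperature. ADP formed read by ADP-Glo luminescence.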
# POLB inh = inhibitors of human DNA polymerase beta. P06746. Pol beta primer extension/strand displacement, fluorescence kinetic. Potency, µM (titrated, usually from 114 µM), for the others: at the highest dose activity change, negative = inhibition, actives largely listed as inhibitors. 340,000 tested, 1.3% active. AID 485314; also: potency is read from the fitted curve at half-maximal effect; % is scaled to controls: 0 for no effect and ±100 for the full control effect
#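 Preincubation: enzyme (10 nM) with compound, 15 min, RT. Reaction: substrate added to 50 nM final. Reads: 0 and 10 min. Analysis: normalized, Hill fit.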
# POLK inh = inhibitors of human DNA polymerase kappa; Q9UBT6; purified Pol kappa, fluorescent DNA synthesis assay, 10 min; Potency, µM (highest dose often 107 µM), for inactives: top-dose activity, negative = inhibition, actives largely listed as inhibitors; 400,000 tested, 0.53% active; AID 588579; also: potency is read from the fitted curve at half-maximal effect; % is scaled to controls: 0 for no effect and ±100 for the full control effect
#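 Readout: fluorescence, taken kinetically at 0 and 10 min. Conditions: 10 nM Pol kappa, 15 min RT compound preincubation, 50 nM substrate final. Controls: enzyme-free buffer wells.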
# An asterisk follows results filed as active; u = inconclusive; x = no result given; ! = not active in a repeat; [ ] = another dose, or the depositor's remark. Unless noted, calls follow the shape of the dose curve; as a rule, active = well fitted curve in the direction sought with a large enough effect; inconclusive = small, poorly fitted or top-dose-only effect, or another doubt; inactive = no such curve, though single readings can be large; an effect the other way counts as inactive or inconclusive.
SMILES,Pol eta inh,FEN1 inhibitor,POLI inh,PI5P4Ka inh,POLB inh,POLK inh
CC(C)c1cc2c(c(O)c1O)[C@@]13CCCC(C)(C)C1CC2OC3=O (some centres undefined),0%,u,-20%,-75*,29%,1%
CCOc1c(OC(C)=O)ccc(/C=C2\N=C(SCC)SC2=O)c1[N+](=O)[O-],-14%,-9%,7%,u,-5%,-4%
OC1OC[C@H](O)[C@@H](O)[C@@H]1O (some centres undefined),x,x,x,x,x,5%[60.1 µM]
O=C(Nc1ccnn1C1CCN(Cc2ccccc2OC(F)F)CC1)c1cccnc1,-1%,12%,41%,1,9%,-8%
Nc1c(-c2nc(-c3ccccc3)no2)nnn1CC(=O)Nc1ccccc1,x,8%,u,x,u,7%
Cc1cccc(NC(=O)CSc2nc(-c3cccs3)nc3cc(=O)[nH]n23)c1,-8%,-15%,u,x,u,-31%
N[C@H](Cc1cc(I)c(Oc2cc(I)c(O)c(I)c2)c(I)c1)C(=O)O,x,x,x,x,x,-17%[12 µM]
Cc1coc2c1C(=O)C(=O)c1c-2ccc2c(C)cccc12,28µM*,u,u,-56*,20µM*,79µM*
O=[N+]([O-])c1cccc(COc2ncnc3cc([N+](=O)[O-])ccc23)c1,-19%,u,34%,-14,-4%,-16%
O=C1CC(c2nc(-c3ccccc3)no2)CN1c1ccccc1 (centres undefined),-22%,-9%,7%,x,0%,2%
CCO/C(C)=C1/SC(=S)NC1=O,-3%,3%,114%,-63*,-24%,-23%
CN(C)C(CN=C1NS(=O)(=O)c2ccccc21)c1ccco1 (centres undefined),-20%,-5%,79µM*,0,u,-31%
NC(=O)CC1Nc2cccc3cccc(c23)NC1=O (centres undefined),u,-10%,u,u,6.3µM*,-24%
O=C(COc1ccc(/C=N/NC(=O)c2cccnc2)cc1)Nc1ccccc1,u,1%,49%,-3,32µM*,-1%
COc1cc(CNCc2ccco2)ccc1OCc1ccccc1,11%,-13%,-24%,x,31%,-7%
CCOc1[nH]c(/N=C/c2ccco2)c(C#N)c1C#N,14µM*,-10%,u,u,12%,u
Cc1oc(-c2ccccc2Cl)nc1CS(=O)CC(=O)NCc1ccc(Cl)cc1 (centres undefined),-6%,-1%,79µM*!,5,-7%,-7%
O=C(O)c1c2c(nc3ccc(S(=O)(=O)N4CCC(C(=O)N5CCCCC5)CC4)cc13)CCCC2,32µM*,-5%,u,4,-2%,u
CC(C)(C)c1cc(NC(=O)CSc2nncs2)n(-c2ccccc2)n1,-10%,1%,25%,2,29%,-1%
N#CC1=C(Nc2ccccc2Cl)SC2(CCCC2)NC1=O,x,x,x,-51*,x,x
COc1cc(CNc2ccc(O)cc2)cc(Br)c1OCc1ccccc1F,-17%,-16%,28µM*,1,-29%,-36%
COCCn1c(NC(=S)NC(=O)C2CC2)cc(=O)[nH]c1=O,-14%,-5%,80%,-60*,2%,0%
O=C(/C=C/c1ccco1)N1CCN(c2ncccn2)CC1,u,8%,3%,2,u,-13%
CCOc1ccccc1CNC(=O)c1cc2n(n1)CCCN(Cc1ccc(C)cc1)C2=O,-7%,-11%,u,x,-1%,-12%[60.1 µM]
CC(C)(C)OC(=O)N1CCC(C(=O)Nc2cccc(C(=O)NCc3ccccc3)c2)CC1,-20%,-2%,16%,0,x,2%
SMILES,Pol eta inh,FEN1 inhibitor,POLI inh,PI5P4Ka inh,POLB inh,POLK inh
O=c1c2c(-c3ccccc3)csc2ncn1/N=C/c1cccc([N+](=O)[O-])c1O,1%,6%,-25%,-103*,-21%,-19%
Nc1nc(=O)n(C2OC(CO)C(O)C2O)cc1Cl (centres undefined),x,x,x,x,x,-2%[60.1 µM]
COc1ccc(S(=O)(=O)N2CCCCC2)cc1NC(=O)c1cccc(S(=O)(=O)N2CC(C)OC(C)C2)c1 (centres undefined),-10%,-5%,17%,12,x,0%
Cc1c(N)cc(N)cc1C(=O)O,8%,-22%,45µM*,-13,30%,89µM*
COc1cccc(-c2nn(C)c3sc(C(=O)NCc4ccc(C)o4)cc23)c1,-11%,-16%,14%,-11,-18%,-1%
CC1(C)CC(=O)C2=C(C1)c1c(ccc3ccccc13)NC2c1ccc(OCC(=O)O)cc1 (centres undefined),-15%,-9%,-5%,-1,45µM*,u
Cc1[nH]n(-c2ccccc2)c(=O)c1C(c1ccccc1[N+](=O)[O-])C(C#N)C#N (centres undefined),-7%,0%,6%,-9,28%,4%
COc1cccc(NC(=O)Cn2c(=O)n(Cc3ccco3)c(=O)c3cc(OC)c(OC)cc32)c1,-9%,16%,6%,x,-18%,-2%
CC(C)c1ccc(NC(=O)C[n+]2ccn(C3=C([O-])c4ccccc4C3=O)c2)cc1,79µM*,-20%,u,-8,u,-44%
Cn1ncc(S(=O)(=O)Cc2ccccc2)c(Br)c1=O,x,x,x,x,x,-10%[60.1 µM]
NNc1ccccc1C(F)(F)F,4%,-9%,69%,3,20µM*,-3%
O=C(Oc1coc(CSc2nnc(NC(=O)c3cccs3)s2)cc1=O)c1ccccc1,u,1%,u,-29,13µM*,u
Cc1cc(C)n2nc(SCC(=O)Nc3ccccc3)nc2n1,-6%,15%,u,0,2%,-4%
Cc1ccc(C)n1-c1ccc(C(=O)NN)cc1,-14%,8%,16µM*,u,13%,u
Cc1cc(NC(=O)CSCC(=O)OCC(=O)Nc2ccc(OC(F)F)cc2)no1,-24%,-1%,27%,0,x,-8%
Cc1ccc(C(=O)c2coc3c2C(=O)C(=O)c2ccccc2-3)cc1,-5%,-18%,20%,x,5%,1%
C/C(=N\NC(=O)CSc1nc(C)[nH]c1[N+](=O)[O-])c1ccc(F)cc1,-4%,-13%,24%,-67*,4%,-3%
COc1ccc(NC(=O)CC(C)=O)c(OC)c1,4%,16%,-28%,-64*,0%,-1%

# Screening data from PubChem.
